Bioassay records as filed in PubChem.
EBV LMP1 NFkB – Epstein-Barr LMP1 NF-kappaB reporter inhibition. AID 504558. 350,000 tested, 0.69% active. inhibition, % at 12.5 µM. LMP1-induced NF-kappaB luciferase reporter cells, luminescence; in the data active = inhibition above about 41%; inconclusive = no clear call, values can overlap the other calls;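 also: 0% = neutral control wells and 100% = reference inhibitor control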
MITF act – activators of MITF-driven TRPM1 promoter activity in SK-MEL-5 cells; SK-MEL-5 TRPM1-promoter luciferase, 24 h; % of positive control, neutral wells = 0; activation, % at 12.5 µM; 300,000 tested, 0.75% active; AID 588334;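 active = mean activation of at least 80% with every replicate also reaching 80%; inconclusive = mean reaches 80% but some replicate falls short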;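 also: 0% = neutral control wells and 100% = parthenolide positive control wells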
esBAF inh – inhibitors of esBAF chromatin remodeling in mouse ES cells; Bmi1-luciferase knock-in reporter, 24 h; 100% = twice the neutral-well signal; reporter increase, % at 12.5 µM; 350,000 tested, 2% active; AID 602393; in the data active = activation above about 40%; inconclusive = no clear call, values can overlap the other calls;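 also: 0% = median of the plate's neutral control wells and 100% = double that signal; a rise in the Bmi1 reporter signal indicates esBAF inhibition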
MITF TRPM1 inh – MITF TRPM1 promoter inhibition in SK-MEL-5 cells; 330,000 tested, 0.83% active; inhibition, % at 12.5 µM; SK-MEL-5 TRPM1 promoter luciferase, 24 h; AID 488899;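 active = mean inhibition across replicates of 60% or more, whatever share of single replicates reaches that level; inconclusive = some that reach 60%, reason not given; inactive = mean inhibition across replicates below 60%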
Statin myotox sup – suppressors of simvastatin-induced myotoxicity in C2C12 myotubes; rescue of ATP level, % at 7.49 µM; ATP luminescence, 48 h; scaled: DMSO 0, geranylgeraniol control 100; 330,000 tested, 0.78% active;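 active = mean ATP rescue above about 67%, or every replicate alone reaching that limit, limit read from the data, passing the limit was not always enough; inconclusive = no clear call, values can overlap the other calls; inactive = mean under the limit and some replicate under it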;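 also: myotubes were challenged with 10 µM simvastatin during compound exposure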
Wnt act – activators of Wnt/beta-catenin signaling; Wnt/beta-catenin reporter cell assay, activator, plate reader; activation, % at 9.35 µM; AID 743398; 300,000 tested, 1.2% active; in the data active = activation above about 30%, passing the limit was not always enough; inconclusive = no clear call, values can overlap the other calls;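 also: 0% = neutral control wells and 100% = positive control wells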
Active calls of the source: *; u = inconclusive; x = no result given; ! = a repeat was not active. Rows were chosen to be rich in hits. Some 4% of all compounds tested hit in one or more screens of this group.

SMILES | EBV LMP1 NFkB | MITF act | esBAF inh | MITF TRPM1 inh | Statin myotox sup | Wnt act
C[C@@H]1CN([C@H](C)CO)C(=O)Cc2cc(NS(=O)(=O)c3ccc(Cl)cc3)ccc2O[C@H]1CN(C)Cc1ccc2c(c1)OCO2 | x | x | 2 | x | 84* | x
CCCCSc1ncnc2c1ncn2C1CCCCO1 (configuration not stated) | -2 | 90* | 16 | -89 | 3 | 52*
CCN=c1scc(-c2ccco2)n1/N=C/c1ccc(O)cc1 | -32 | x | 33 | -71 | -5 | x
Oc1cc(NCc2ccc(Cl)cc2)cc2cccnc12 | 47* | -8 | 18 | 13 | -9 | 2
C/C(=N\NC(=O)Cn1c(-c2ccccn2)nc2ccccc21)c1cccc(O)c1 | 7 | -11 | x | 11 | x | -2
O=C(CSc1nnc2ccccn12)Nc1ccccc1Cl | 3 | 15 | 17 | -13 | -3 | 5
Cc1ccccc1/C(N)=N/OC(=O)c1cccs1 | -27 | 17 | x | -15 | x | 25
O=C(Nc1nc2ccc(F)cc2s1)c1ccc([N+](=O)[O-])o1 | -17 | x | 88* | x | 37 | 71*
CC(C)c1nnc(NC(=O)c2ccc3c(c2)OCO3)s1 | 30 | 6 | x | -2 | x | 1
Cc1[nH]c2ccccc2c1C(=O)CSc1nccc(=O)[nH]1 | -4 | -15 | x | 14 | x | 0
Cc1ccc(NC(=O)CCc2c(C)nn(-c3ccc(N4CCCCC4)nn3)c2C)cc1F | -26 | 47 | 69* | -47 | -1 | 1
COC(=O)c1cccc(NCN2C(=O)c3ccccc3C2=O)c1 | 6 | x | -10 | 12 | 5 | -2
Cc1ccc(N2CCN(C(=O)CNS(=O)(=O)c3ccc(Br)s3)CC2C)cc1 (configuration not stated) | 11 | 17 | x | -17 | x | x
CCOC(=O)C1=C(C)NC(=O)NC1c1ccc(OC(=O)c2ccco2)cc1 (configuration not stated) | 2 | -3 | -4 | 3 | x | -1
ONC=Nc1cccc2nonc12 | -2 | x | 0 | -7 | 146* | 0
CN(C(=O)c1ccco1)c1nc(-c2ccc(F)cc2)cs1 | -19 | 80* | 27 | -76 | -4 | 0
Cc1ccc(N2NC(C)(c3cccs3)NC2=S)cc1 (configuration not stated) | -42 | 92* | x | -82 | x | 12
CC(C)N(C(=O)COC(=O)Cn1cnc2ccccc21)c1ccccc1 | -2 | 1 | -4 | -1 | 7 | 17
NC(=O)c1cc(Sc2ccccc2)nc2ccccc12 | 17 | 15 | -7 | -18 | -4 | -5
O=C(Nc1ccc2ccccc2c1)c1cccc(F)c1 | -59 | 123* | 50* | -120 | -2 | 46*
CC(C)C(=O)Nc1nnc(NC(=S)Nc2ccccc2)s1 | 3 | 37 | 76* | -31 | 23 | 8
N=c1cc(C2(O)CCCCC2)n2c(nc3ccccc32)s1 | 6 | x | x | -15 | x | 45*
Cc1ccc(NC(=O)c2ccc(CSc3nnnn3C)cc2)cc1 | -29 | 97* | 30 | -96 | 3 | x
CSc1cccc(CNC(=O)C2CCC(=O)N(CCc3ccccc3)C2)c1 (configuration not stated) | -4 | x | 20 | x | -24 | 46*
CCOC(=O)C1=CCN(S(=O)(=O)c2ccc(F)cc2)C1c1ccc(Br)cc1 (configuration not stated) | x | x | -2 | x | -1 | -2
SMILES | EBV LMP1 NFkB | MITF act | esBAF inh | MITF TRPM1 inh | Statin myotox sup | Wnt act
O=C1C(C=NCCN2CCOCC2)=C(O)c2ccccc21 | -32 | 35 | 51* | -38 | 8 | 34*
CC(C)c1ccc(NC(=O)c2snc3ccc(Cl)cc23)cc1 | -40 | 120* | u | -112 | -5 | 22
O=C(N[C@@H]1CC[C@H](CCNS(=O)(=O)c2cccc(Cl)c2)O[C@H]1CO)c1ccc(F)cc1 | x | x | 0 | x | 11 | x
CCc1nnc(NC(=O)c2ccc(-c3ccccc3Cl)o2)s1 | -1 | x | 53* | -29 | -11 | x
O=C(Nc1cnccn1)Nc1ccccc1Cl | 4 | 7 | 7 | -5 | 1 | 12
CC1CCN(c2nc3ccc(C(=O)NCCCN4CCCCC4C)cc3s2)CC1 (configuration not stated) | -58 | x | 72* | x | -23 | 1
O=C1SCCN1N=Cc1ccc([N+](=O)[O-])o1 | 5 | -65 | -1 | 66* | 10 | 7
CC(=O)c1cccc(NC(=O)N2CCCC2C(=O)Nc2cc(C)ccc2C)c1 (configuration not stated) | -9 | -10 | -2 | 4 | 115* | x
O=C(NCC(F)(F)F)[C@@H]1[C@@H](CO)[C@@H]2Cn3c(cccc3=O)[C@H]1N2C(=O)C1CCCC1 | x | x | -1 | x | 11 | x
CCn1c(SCC(=O)c2ccc(Cl)cc2)nnc1C(C)C | -10 | 64 | 28 | -59 | -7 | 36*
COCCN=C1Sc2nc3c(C)cccc3cc2CN1Cc1ccco1 | -6 | -13 | -3 | 12 | 114* | 28
COC(=O)C(C(=O)OC)c1ccc(NC(=O)c2cccc(Cl)c2)cc1 | -20 | 31 | x | -29 | x | 18
O=C(c1cc(-c2ccc3c(c2)OCO3)on1)N1CCOCC1 | 62* | -15 | -71 | 15 | -12 | x
O=C1C=CC(=O)c2c(O)c(N3CCN(CCOCCO)CC3)c(Br)c(O)c21 | 82* | -95 | x | 97* | x | -1
CN1CCN(c2ccc(NC(=O)c3ccco3)cc2Cl)CC1 | 60* | 15 | -1 | -10 | -19 | 19
Cc1ccc(C)c(NC(=O)CSc2nnc(C3CCCCC3)o2)c1 | -6 | 14 | -1 | -16 | 71* | -2
O=C(NCc1cccs1)c1ccc(N2CCCCC2)nc1 | -18 | 71 | 81* | -68 | -53 | x
O=C(COc1ccccc1F)NNC(=O)c1ccc2c(=O)n3c(nc2c1)CCC3 | 2 | -12 | -3 | 10 | -1 | 0
NNC(=O)c1ccc(COc2ccc3ccccc3c2)o1 | 0 | 8 | x | -11 | x | u
CCCCC1CCC(C(=O)N(CC(C)C)c2c(N)n(CCCC)c(=O)[nH]c2=O)CC1 (configuration not stated) | 0 | -74 | x | 74* | -83 | -3
CCN(CC)c1ccc(C=NNc2ccc([N+](=O)[O-])cn2)cc1 | -68 | 44 | x | -42 | -40 | 48*
CN(C)S(=O)(=O)c1ccc(NC(=S)NC(=O)c2ccc(Br)o2)cc1 | x | x | x | x | x | -10
C[C@@H]1CN([C@H](C)CO)C(=O)c2cccc(NC(=O)Nc3ccccc3)c2O[C@@H]1CN(C)Cc1ccncc1 | x | x | -1 | x | -23 | x
O=C(Nc1ccccc1F)N[C@@H]1CC[C@@H](CC(=O)N2CCCCC2)O[C@H]1CO | x | x | 2 | x | -3 | x
Cc1cc(C)c2c(N)c3cccc(C)c3nc2n1 | -23 | -62 | x | 66* | x | 10
CN(C)C(=O)c1ccc(COc2ccccc2Br)o1 | -13 | 65 | 62* | -58 | -1 | x
CCOc1ccc(N/C(C)=C\C(=O)c2ccc3c(c2)OCCO3)cc1 | -32 | 45 | x | -52 | x | 36*
